PMK inhibit = S. pneumoniae PMK inhibitors, primary screen, biochemical, mevalonate pathway, pilot trial included; inhibition, % at 10 µM; AID 539, 2006; phosphomevalonate kinase (Streptococcus pneumoniae D39); 0.49% of 65,000 active; purified PMK, PK/LDH-coupled NADH absorbance 340 nm;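 active means top-ranked compounds by inhibition in the single 10 µM screen, taking a fixed number of the strongest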;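 further: 0% = full reaction with DMSO carrier and 100% = background rate without enzyme reaction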
DPM-DC inhibit = S. pneumoniae DPM-DC inhibitors, primary screen, biochemical, PK/LDH-coupled NADH fluorescence; diphosphomevalonate decarboxylase (Streptococcus pneumoniae D39); purified DPM-DC; calls only at 10 µM; 0.49% of 65,000 active; AID 556, 2006;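 active means the 320 compounds with the highest percent inhibition in the single-dose primary screen, excluding strongly autofluorescent ones, cut at about 32% in these data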;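 further: kinetic rate of NADH fluorescence loss reporting ADP formed by the decarboxylase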
MK inhibit = S. pneumoniae MK inhibitors, primary screen, biochemical, PK/LDH-coupled NADH absorbance. 0.48% of 65,000 active. mevalonate kinase [Streptococcus pneumoniae D39]. inhibition, % at 10 µM. purified MK, PK/LDH-coupled NADH absorbance 340 nm;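 active means ranked among the strongest by inhibition in the single 10 µM screen, a fixed top-ranked set picked for dose follow-up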
NADH coupling = inhibitors of PK/LDH coupling enzymes, profiling panel, artefact control, biochemical, MLSMR library. 0.02% of 65,000 active. coupled PK/LDH NADH assays, four targets. AID 774, 2007. IC50, µM (highest dose often 10 µM), without a hit: at the top dose inhibition;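 active means single-dose screening hits from any of four coupled enzyme assays that gave an IC50 when retested across doses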;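 further: the DPM-DC format reads NADH fluorescence rather than 340 nm absorbance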
Autofluor 339 = intrinsic fluorescence of library compounds, ex339/em460 – biochemical, MLSMR library, data from DPM-DC assay, artefact control, profiling panel | compound autofluorescence, ex339/em460 nm, NADH buffer; active compounds read high; 1 = no-compound wells, NADH background | AID 709, 2007 | 5.5% of 65,000 active | fluorescence fold increase at 10 µM;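 active means at 10 µM, mean starting fluorescence two-fold or more over control wells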;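 further: signal is the first read of a kinetic run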
Abs 340nm = compound light absorbance at 340 nm, profiling panel, artefact control, biochemical, MLSMR library, data from PS, PMK, MK assays; compound absorbance at 340 nm, fold over control; 65,000 tested, under 10 active; AID 708, 2007; fold change at 10 µM;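 active means at 10 µM dose, initial 340 nm absorbance at least 2 fold that of control wells; inactive means change under 2 fold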;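 further: initial absorbance extrapolated from kinetic A340 decline of NADH oxidation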
* hit, by the source's call; i = inactive; nt = not tested or not shown; + = active, no number. Shown are actives, neighbours in structure and some others; about 6.8% of the full set was active somewhere.

SMILES	PMK inhibit	DPM-DC inhibit	MK inhibit	NADH coupling	Autofluor 339	Abs 340nm
CC1(C)Cc2c(C#N)c(N3CCOCC3)nc(Cc3ccccc3)c2CO1	6.0	nt	3.0	5.0%	2.29*	1.04
Cc1cccc(-n2nc3c(c2NC(=O)c2ccco2)CSC3)c1C	25.0*	i	0.0	8.0%	1.06	0.98
CCN1CCN(CC(=O)Nc2cccc(C)c2)C(=O)C1=O	18.0	i	4.0	7.0%	1.16	1.04
c1ccc2nc(-c3nc4ccccc4o3)ccc2c1	5.0	nt	17.0	11.0%	2.11*	1.17
CC(C)OC(=O)c1c2nc3ccccc3nc2n2c1[nH]c(=O)c1ccccc12	5.0	nt	1.0	3.0%	2.28*	1.01
CCCCCNC(=O)c1c(N)n(/N=C/c2ccco2)c2nc3ccccc3nc12	8.0	i	5.0	4.0%	1.51	1
CC1=CCC2C(=O)N(c3nc4ccccc4n3C)C(=O)C2C1 (stereo not given)	2.0	i	6.0	3.0%	1.1	1.06
Cc1ccc(-n2c(Cc3cccn3C)nnc2SCC(=O)NCc2ccco2)cc1	7.0	i	7.0	5.0%	1.17	1
Cc1onc(-c2c(Cl)cccc2Cl)c1C(=O)Nc1ccc2c(c1)OCO2	28.0*	i	9.0	15.0%	1.12	1.03
COC(=O)C(NC(=O)c1ccccc1)=C1C=C(C)OC(C)=C1	29.0*	i	0.0	10.0%	1.05	1.34
COc1cccc(-c2ccc(-c3noc(-c4ccccc4F)n3)c(OC)n2)c1	0.0	nt	0.0	0.0%	3.82*	1.16
CSc1ccc(C2Nc3ccccc3-c3cc(C)nn32)cc1 (stereo not given)	7.0	i	8.0	6.0%	2.01*	0.98
O=C(NCCN1CCN(c2ccccc2)CC1)C1CCN(S(=O)(=O)c2cccc3nonc23)CC1	2.0	i	0.0	1.0%	1.15	1.08
Cc1nc2c(-c3ccccc3)c(C)nn2c(C)c1CCC(=O)NCc1ccco1	8.0	i	8.0	4.0%	1.03	0.99
c1ccc(CC2CCN(c3nc4ccccc4n4nnnc34)CC2)cc1	10.0	i	0.0	3.0%	2.6*	1.06
COCC(C)NC(=O)c1ccccc1OC(C)=O (stereo not given)	4.0	i	10.0	10.0%	2.03*	1.01
Cc1ccc2nc3c(c(N)c2c1)CCN3c1ccccc1	3.0	nt	1.0	2.0%	3.74*	1.09
CC1CC(C)CN(c2nc3c(c(=O)[nH]c(=O)n3C)n2CCSc2nc3ccccc3o2)C1 (stereo not given)	4.0	i	4.0	3.0%	1.11	1.02
N#Cc1nc(-c2ccccc2F)oc1NCc1ccccc1	2.0	nt	4.0	3.0%	2.13*	1.05
NC(=O)c1ccc(C2SCC(=O)N2Cc2ccccc2)cc1 (stereo not given)	16.0	i	0.0	5.0%	1.04	1
Cc1ccc2cccc(SCC(=O)N3CCOCC3)c2n1	11.0	nt	6.0	5.0%	2.48*	0.99
CCOC(=O)CC1(CC(=O)OCC)NC(=O)c2c(C)sc(C(=O)OCC)c2N1	11.0	nt	10.0	3.0%	2.96*	1
Nc1c(C(=O)Nc2ccccc2)sc2nc(-c3ccco3)ccc12	6.0	nt	7.0	7.0%	3.74*	1.15
COC(=O)c1ccc(COc2cccc(OC)c2)o1	8.0	i	0.0	5.0%	1.11	1.03
Cc1nc2c(C(=O)N3CCN(c4ccccn4)CC3)cnn2c(C)c1Cc1cccc(Cl)c1	11.0	i	0.0	4.0%	1.33	1.02
SMILES	PMK inhibit	DPM-DC inhibit	MK inhibit	NADH coupling	Autofluor 339	Abs 340nm
CCCc1cc(=O)oc2cc3occ(C)c3cc12	19.0	nt	9.0	14.0%	2.23*	1.05
CC(C)(C)NC(=O)CN(Cc1cccnc1)C(=O)c1csnn1	15.0	i	8.0	8.0%	1.11	1.01
CCOCCCNC(=O)c1cc2c(-c3ccc(Cl)cc3)nn(C)c2s1	7.0	nt	8.0	8.0%	2.15*	1.06
COc1ccc(-c2cn3cccnc3n2)cc1NC(=O)C1CC1	18.0	i	0.0	12.0%	3.23*	1.07
COc1ccc(-c2nnc(SCC(=O)N3CCOCC3)o2)cc1	3.0	i	1.0	1.0%	1.17	1.01
COc1c(N2CCNC(C)C2)c(F)cc2c(=O)c(C(=O)O)cn(C3CC3)c12 (stereo not given)	12.0	nt	1.0	7.0%	3.85*	1.1
NC(=O)c1oc2ccc(Cl)cc2c1N	11.0	nt	7.0	9.0%	3.86*	1.05
CCN1CCN(C(=O)c2cnn3c(C(F)F)cc(-c4ccc(C)cc4)nc23)CC1	9.0	i	9.0	13.0%	2.27*	1.12
Cc1cccc(-c2c3c(=O)n(C)c(=O)n(C)c3c3nnc4ccccc4n23)c1	10.0	i	12.0	7.0%	1.13	1.02
c1ccc2c(c1)nnn2Cc1nnc2sc(-c3ccc4c(c3)OCCO4)nn12	11.0	+	10.0	18.0%	2.93*	1.07
Cc1nn(-c2ccccc2)c2[nH]c(=O)c(CNc3ccc(N4CCOCC4)cc3)cc12	11.0	i	4.0	5.0%	1.09	0.99
COc1ccc(S(=O)(=O)Nc2ccc3oc(C)c(C(=O)O)c3c2)cc1	0.0	i	9.0	3.0%	1.08	1.07
O=c1c2ccccc2nnn1CSc1nnc(-c2cccs2)n1Cc1ccccc1	10.0	i	76.0*	31.0%	1.04	1.01
CCOc1ccc(CN2CCNC(=O)C2CC(=O)OC)cc1 (stereo not given)	7.0	i	5.0	6.0%	1.12	1.03
CCc1noc(C)c1C(=O)Nc1sc(C(=O)N(C)C)c(C)c1C(=O)OC	0.0	i	6.0	2.0%	1.05	1.07
CCOc1ccc(OCC)c(N=c2oc3c(C)ncc(CO)c3cc2C(N)=O)c1	4.0	i	1.0	2.0%	0.97	1.01
COc1cc(CCC(=O)N2CCN(S(=O)(=O)c3ccc(C)c(C)c3)CC2)cc(OC)c1OC	18.0	i	0.0	6.0%	1.04	0.99
CCOc1ccc(-c2nc(C#N)c(N3CCN(C)CC3)o2)cc1	1.0	nt	6.0	2.0%	2.92*	1.04
Clc1ccc(C(c2nnnn2C2CCCC2)N2CCSCC2)cc1 (stereo not given)	3.0	i	6.0	3.0%	1.1	1.04
CCOC(=O)c1cnc(SCC(=O)Nc2ccccc2N2CCOCC2)nc1N	4.0	i	1.0	2.0%	1.08	1.06
CN(CCc1ccccn1)Cc1ccc(Cl)cc1Cl	0.0	i	44.0*	15.0%	1.16	1.08

Source: PubChem BioAssay
